Where “and” joins values, the source holds several entries; their conditions need not be identical. Equal entries are not always repeated. Inconclusive results are not listed. A call without a number means that no potency is given here. Calls of active or inactive are those of the source. Unless noted, calls follow the shape of the dose curve; as a rule, active = well fitted curve in the direction sought with a large enough effect in the repeat runs; inconclusive = weak or mixed curves; inactive = no such curve, though single readings can be large; an effect the other way counts as inactive or inconclusive.
Key:
[1] = qHTS assay to identify small molecule antagonists of the estrogen receptor alpha (ER-alpha) signaling pathway using the BG1 cell line in the presence of 0.1 nM 17-beta-estradiol - cell viability counter screen (AID 1259241); also: nearly all actives have a fitted effect of over 40% in size
Procedure, shortened: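 CellTiter-Fluor read (30 min, 37C) on ER-alpha/ERE-luc VM7Luc4E2 cells; 22 hr compound treatment; agonist 0.1 nM E2 final; same-well multiplex.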

[2] = qHTS assay to identify small molecule antagonists of the androgen receptor (AR) signaling pathway using the MDA cell line in the presence of 0.5 nM R1881 - cell viability counter screen (AID 1259242); also: nearly all actives have a fitted effect of over 45% in size
Procedure, shortened: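 R1881 at 0.5 nM final stimulated MDA-kb2 cells during 16 hr compound treatment at 37C. Cytotoxicity read: CellTiter-Fluor fluorescence after 30 min.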

[3] = qHTS assay to identify small molecule phospholipidosis (PLD) inducers (AID 1259344; active = well fitted curve in the direction sought with a large enough effect; an effect the other way counts as inactive or inconclusive)
Procedure, shortened: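 Quantitative HTS in HepG2: compound plus LipidTOX Red dye for 24 h, paraformaldehyde fixation with Hoechst 33342, widefield high-content imaging; amiodarone as positive and DMSO as negative control.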

[4] = qHTS assay to identify small molecule HDAC inhibitors (AID 1259364);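 also: wild-type HCT-116 cells with endogenous class I/II HDAC activity; top concentration of the series differs between compounds; nearly all actives have a fitted effect of over 45% in size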
Procedure, shortened: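 Relative class I and II HDAC activity is taken from the luminogenic signal in HCT-116 cells, with compound exposure 2 hr and reagent development 30 min at room temperature.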

[5] = qHTS assay to identify small molecule HDAC inhibitors - cell viability counter screen (AID 1259365); also: series mostly up to about 92 µM; nearly all actives have a fitted effect of over 50% in size
Procedure, shortened: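 To flag cytotoxic hits, 1,500 wild-type HCT-116 cells per well, plated the day before, receive test compounds for 2hr at 37 C before CellTiter-Glo reagent and a luminescence read.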

[6] = qHTS assay to identify small molecule agonists of the sonic hedgehog signaling (Shh) pathway - cell viability counter screen (AID 1259366); also: nearly all actives have a fitted effect of over 50% in size; also: potency is read from the fitted curve at half-maximal effect
Procedure, shortened: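 Fluorescence from CellTiter-Fluor reports live cells in this counter screen. NIH/3T3-derived Gli1-Luc reporter cells receive test compounds for 24hr at 37C; reagent goes in at 23hr.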

[7] = qHTS assay to identify small molecule antagonists of the sonic hedgehog signaling (Shh) pathway - cell viability counter screen (AID 1259367); also: nearly all actives have a fitted effect of over 55% in size; also: potency is read from the fitted curve at half-maximal effect
Procedure, shortened: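 Seed 3T3 Gli1-Luc cells at 2,000 per well; incubate 4 hr; add compound in DMSO, then conditioned medium; incubate at 37C with 5% CO2; add CellTiter-Fluor after 23 hr; read fluorescence 1 hr later.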

[8] = qHTS assay to identify small molecule agonists of the sonic hedgehog signaling (Shh) pathway (AID 1259368; calls by dose curve;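 also: NIH/3T3-derived 3T3Gli1-Luc cells carrying a stable Gli1-driven firefly luciferase reporter; series mostly up to about 92 µM; nearly all actives have a fitted effect of over 15% in size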)
Procedure, shortened: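 Mouse fibroblast (NIH/3T3) reporter cells with stably integrated Gli1-Luc were treated 24 hr with compound; firefly luciferase luminescence served as the read-out.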

[9] = target: Estrogen receptor (Homo sapiens) (UniProt P03372); test: qHTS assay to identify small molecule antagonists of the estrogen receptor alpha (ER-alpha) signaling pathway using the BG1 cell line in the presence of 0.1 nM 17-beta-estradiol (AID 1259244); also: nearly all actives have a fitted effect of over 50% in size
Chain of Estrogen receptor (Homo sapiens) (P03372 whole entry, looked up): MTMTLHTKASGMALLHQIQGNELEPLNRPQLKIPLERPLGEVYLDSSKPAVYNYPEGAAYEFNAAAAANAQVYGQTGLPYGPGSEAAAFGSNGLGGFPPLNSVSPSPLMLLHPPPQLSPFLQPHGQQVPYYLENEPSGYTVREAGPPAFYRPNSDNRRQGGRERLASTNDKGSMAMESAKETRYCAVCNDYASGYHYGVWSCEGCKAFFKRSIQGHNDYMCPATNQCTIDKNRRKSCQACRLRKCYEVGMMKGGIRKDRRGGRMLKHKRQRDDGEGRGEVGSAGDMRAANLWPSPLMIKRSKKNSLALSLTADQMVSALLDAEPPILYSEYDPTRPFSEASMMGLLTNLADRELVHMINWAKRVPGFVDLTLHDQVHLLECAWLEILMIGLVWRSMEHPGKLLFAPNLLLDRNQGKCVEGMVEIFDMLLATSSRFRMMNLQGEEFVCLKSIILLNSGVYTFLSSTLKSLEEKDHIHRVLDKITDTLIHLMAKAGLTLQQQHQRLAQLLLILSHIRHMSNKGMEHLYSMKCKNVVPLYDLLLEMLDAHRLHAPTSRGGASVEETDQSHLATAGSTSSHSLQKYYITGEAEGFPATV
Procedure, shortened: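 VM7Luc4E2; 4xERE-luciferase; 0.1 nM E2 final; 22 h co-incubation, 37C; ONE-Glo luminescence after 30 min at room temperature.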

SMILES	outcome [1]	Potency [2]	Potency [3]	Potency [4]	outcome [5]	Potency [6]	Potency [7]	outcome [8]	outcome [9]
CCCN(CCC)CCc1cccc2c1CC(=O)N2	inactive	inactive	inactive	inactive	inactive	inactive	inactive	inactive	–
CCN(Cc1ccncc1)C(=O)C(CO)c1ccccc1 (centres undefined)	inactive	inactive	inactive	inactive	inactive	inactive	inactive	inactive	–
Cc1[nH]c(=O)c(C#N)cc1-c1ccc2nccn2c1	inactive	inactive	inactive	inactive	inactive	inactive	inactive	inactive	–
C=CCS(=O)(=O)O	inactive	inactive	–	–	inactive	inactive	inactive	inactive	inactive
CC(C)OC(=O)c1ccccc1	inactive	inactive	–	–	inactive	inactive	inactive	inactive	inactive
O=C(O)CCCc1ccccc1	inactive	inactive	inactive	inactive	inactive	inactive	inactive	inactive	–
COCCc1ccc(OCC(O)CNC(C)C)cc1 (centres undefined)	inactive	inactive	inactive	inactive	inactive	inactive	inactive	inactive	–
CO[C@]12C[C@@H](COC(=O)c3cncc(Br)c3)CN(C)[C@@H]1Cc1cn(C)c3cccc2c13	inactive	inactive	inactive	–	inactive	inactive	inactive	inactive	–
C[N+](C)(C)CCCCCC[N+](C)(C)C	inactive	inactive	inactive	inactive	inactive	inactive	inactive	inactive	–
CCS(=O)(=O)c1ccc(OC)c(C(=O)OC)c1	inactive	inactive	–	inactive	inactive	–	inactive	inactive	inactive
CC[N+](C)(C)c1cccc(O)c1	inactive	inactive	inactive	inactive	inactive	inactive	inactive	inactive	–
CO[Si](CCCOCC1CO1)(OC)OC (centres undefined)	inactive	inactive	–	–	inactive	inactive	inactive	inactive	inactive
Cc1c(O)cccc1O	inactive	inactive	–	inactive	inactive	–	inactive	inactive	inactive
CCCN1CCCC[C@H]1C(=O)Nc1c(C)cccc1C	inactive	inactive	inactive	inactive	inactive	inactive	inactive	inactive	–
CC(C)(C)c1ccc(O)c(O)c1	inactive	inactive	inactive	inactive	inactive	27.3 µM (active)	50.2 µM (active) and 24.3 µM (active)	inactive	–

From PubChem BioAssay (Tox21)
